Source: paper PMC4336329 (PLoS ONE, 2015)
Screen size: about 310,000 compounds; about 14,000 (4.5%) showed an effect of 50% or more. The effect is printed as a negative number. The full list was thinned out, with strong results kept by preference.

Biological target: human ether-à-go-go-related gene (hERG) potassium channel (human, UniProt Q12809)
Assay: primary screen, population patch clamp on CHO cells stably expressing hERG; higher = less effect of the substance
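Note: peak tail current of the secondary pulse compared with the same well before compound.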

human ether-à-go-go-related gene (hERG) potassium channel, sequence (Q12809 whole entry, looked up): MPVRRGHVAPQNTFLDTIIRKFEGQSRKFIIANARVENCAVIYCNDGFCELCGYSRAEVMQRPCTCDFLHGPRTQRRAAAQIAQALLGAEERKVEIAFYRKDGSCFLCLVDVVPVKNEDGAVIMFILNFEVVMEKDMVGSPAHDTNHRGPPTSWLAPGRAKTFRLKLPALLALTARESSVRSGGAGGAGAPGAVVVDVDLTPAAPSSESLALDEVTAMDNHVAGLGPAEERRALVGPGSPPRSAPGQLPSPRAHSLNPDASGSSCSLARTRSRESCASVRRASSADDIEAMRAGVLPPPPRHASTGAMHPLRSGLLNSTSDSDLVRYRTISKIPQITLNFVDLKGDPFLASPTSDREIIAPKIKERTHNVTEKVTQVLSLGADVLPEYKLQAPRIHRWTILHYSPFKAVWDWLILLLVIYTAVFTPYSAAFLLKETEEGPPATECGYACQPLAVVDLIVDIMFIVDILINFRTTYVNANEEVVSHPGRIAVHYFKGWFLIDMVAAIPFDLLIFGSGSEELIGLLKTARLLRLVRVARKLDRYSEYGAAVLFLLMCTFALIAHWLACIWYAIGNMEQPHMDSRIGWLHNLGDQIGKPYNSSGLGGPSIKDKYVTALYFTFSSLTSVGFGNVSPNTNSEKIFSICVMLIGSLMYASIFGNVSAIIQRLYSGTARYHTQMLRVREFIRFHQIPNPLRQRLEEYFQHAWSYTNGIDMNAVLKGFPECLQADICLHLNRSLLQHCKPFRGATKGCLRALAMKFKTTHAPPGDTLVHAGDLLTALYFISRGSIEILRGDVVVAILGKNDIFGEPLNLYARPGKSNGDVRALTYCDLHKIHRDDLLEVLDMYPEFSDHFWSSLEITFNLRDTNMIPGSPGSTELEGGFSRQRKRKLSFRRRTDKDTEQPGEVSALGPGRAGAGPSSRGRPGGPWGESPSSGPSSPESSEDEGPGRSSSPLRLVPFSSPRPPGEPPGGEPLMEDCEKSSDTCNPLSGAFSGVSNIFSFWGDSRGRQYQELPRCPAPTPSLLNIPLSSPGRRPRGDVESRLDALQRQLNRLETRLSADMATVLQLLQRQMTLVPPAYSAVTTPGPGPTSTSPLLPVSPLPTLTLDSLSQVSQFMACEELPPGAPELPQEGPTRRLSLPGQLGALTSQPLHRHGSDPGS

Compound	hERG current change (%, negative = inhibition) at 10uM [%]
Cc1cc(=O)oc2cc(OCC(=O)N3CCN(C(=O)C4COc5ccccc5O4)CC3)ccc12 (stereo not shown)	-53.6
Cc1ccc(-c2nnc3c4ccccc4c(C)nn23)cc1S(=O)(=O)N1CCN(C)CC1	-6.7
Cc1nc(N2CCN(Cc3ccc(Cl)cc3)CC2)c2oc3ccccc3c2n1	-19.3
CC(Sc1nnc(-c2ccncc2)n1C)C(=O)NCC1CCCO1 (stereo not shown)	4.42
O=c1c2ccccc2ncn1-c1ccc(Cl)c(Cl)c1	-1.01
O=C1C=C(Nc2ccc(Cl)cc2)C(=O)N1c1ccc(Cl)cc1	9.57
O=c1[nH]c(=O)n(Cc2ccco2)c(O)c1C=NCCCn1ccnc1	16.3
CC(Cc1cccs1)NC(=O)Nc1ccc(F)cc1 (stereo not shown)	18.2
C#CCSc1nc(-c2ccccc2)cc(C(F)(F)F)c1C#N	7.12
O=C(COc1cc2oc(=O)c3c(c2cc1Cl)CCC3)Nc1cccnc1	6.03
COc1ccc(S(=O)(=O)N2CCN(c3ccccc3OC)CC2)cc1OC	-2.71
O=C(Nc1ccc2ccccc2c1)/C(=C/c1cccc(Br)c1)NC(=O)c1ccco1	-68.6
N#C/C(=C/c1ccc(Sc2nc3ccccc3[nH]2)o1)c1cccc(Br)c1	21.3
CO/N=C/c1cn(-c2ccc(Cl)cc2)nn1	-2.53
CCOC(=O)C1=c2/c(=C/c3ccncc3)c(N)c(C(=O)OC)n2C(=O)C(c2ccncc2)S1 (stereo not shown)	1.36
Cc1[nH]c(C)c2c(=O)[nH]ncc12	16.6
Cc1cc(C(=O)COC(=O)c2cccnc2Cl)c(C)n1CC1CCCO1 (stereo not shown)	-20.1
CCOc1ccccc1N(C)C(=O)CCS(=O)(=O)c1ccc2c(c1)NC(=O)CO2	5.58
O=C(Nc1ccc(F)cc1F)NC1CCN(S(=O)(=O)c2ccc(F)cc2)CC1	9.78
CC1CCC(NC(=O)CNC(=O)c2cccs2)CC1 (stereo not shown)	7.33
COc1ccc(C(=O)Nn2c(CC(C)C)nc3cc(Cl)ccc3c2=O)c(OC)c1	13.4
COc1ccc2nc(C)cc(NCc3cccc(C(F)(F)F)c3)c2c1	-31.7
CN(CC(=O)Nc1ccccc1Br)C(=O)C1CCN(C(=O)c2ccc(Cl)cc2)CC1	-50.1

Compound	hERG current change (%, negative = inhibition) at 10uM [%]
O=C(NCCN1CCCC1=O)C1CCC(=O)N(CCc2ccc(Cl)cc2)C1 (stereo not shown)	-4.65
CC1CC(C)CN(CCCSc2ccccc2)C1.O=C(O)C(=O)O (stereo not shown)	-64.3
CN(C)c1ccc(/C=C(/NC(=O)c2ccccc2)C(=O)NCCCn2ccnc2)cc1	0.277
O=C(CNS(=O)(=O)c1ccc(Br)cc1)N1CCN(Cc2ccccc2)CC1	-17.2
COC(=O)c1ccccc1NC(=O)CN1CCC(n2nnc3cc(F)ccc32)CC1	-14.3
O=C1N=C(N2CCN(c3ccccc3)CC2)S/C1=C\c1ccco1	-66.1
CCN(Cc1ccncc1)C(=O)c1cc(COc2c(F)cccc2F)on1	-36
O=S(=O)(CCSc1nc2ccccc2o1)c1nc2ccccc2s1	-5.57
CCCCOc1ccc(C(=O)CCN2CCCCC2)cc1.Cl	-61.5
Br.O=C(CN1C2=NCCCN2c2ccccc21)c1ccc(Br)s1	-67.2
COc1ccc(C(=O)C2CCN(C(=O)c3ccc(C)cc3)CC2)cc1	-66.3
c1ccc(-c2ccccc2OCCCCn2ccnc2)cc1	-26.4
O=C(O)C(=O)O.O=C(c1ccco1)N1CCN(Cc2cccc3ccccc23)CC1	-24.3
CCOC(=O)CC(=O)CSc1ncnc2c1oc1ccccc12	5.2
CC1CC(C)CN(C(=S)Nc2ccc(OC(F)F)cc2)C1 (stereo not shown)	-36.6
CC(=O)Nc1ccc(NC(=O)c2sc(-c3ccccc3)nc2C)cc1	10.6
Cl.Nc1nonc1C(=O)NCCNCc1ccccc1OCc1ccc(F)cc1	-65.9
Cc1cc(C)nc(SCc2cn3c(C)cccc3n2)n1	6.36
CN(CC(=O)NCc1ccccc1)Cc1cccc(F)c1.O=C(O)C(=O)O	9.59
CNc1nccc(-c2ccc(F)cc2)c1C#N	6.25
CN1[C@@H]2CC[C@H]1CC(OC1c3ccccc3CCc3ccccc31)C2.O=C(O)CC(O)(CC(=O)O)C(=O)O (stereo partly shown)	-42.6
COc1cccc(OC)c1C(=O)NNS(=O)(=O)c1ccc2ccccc2c1	-5.2
CN1C(=O)C(=O)/C(=C(/O)c2ccc(Br)cc2)C1c1ccccc1F (stereo not shown)	8.71
